Results on 40 compounds are retold here after PubChem BioAssay (NCI).

This is part of a sample that, as a whole, favours compounds with a hit. Of some 79,000 tested, about 15% had one in any assay. Values without a mark were called inactive. Activity calls are given as the source filed them. Rule as the data show it: active = growth inhibition above about 70%; inactive = the rest.

A short description of the assay: NCI Yeast Anticancer Drug Screen. Data for the mlh1 rad18 strain (AID 175). As to conditions: S. cerevisiae mlh1 rad18 strain growth inhibition; at 50.0 µM; active compounds read high. The procedure:
Growth inhibition of yeast strains with defined genetic alterations is measured as a screen for potential anti-cancer activity. Selected strains with alterations in DNA damage repair or cell cycle control were exposed to compounds and growth inhibition was measured relative to vehicle treated controls. The strain used in this assay is mlh1 rad18
In the case of `C=CCNc1ccc(Cl)cc1Cl`, the growth inhibition is 12.6%.

As to `CN(C)c1nc2ccc(Cl)cc2c(=O)[nH]1`, the growth inhibition is 3.9%.

On to `CC/C(=C\c1ccc(OC)cc1)c1ccc(OC)cc1`, for which the growth inhibition is -5.05%.

Regarding `CC(C)(C)C(=O)CC(=O)C(C)(C)C.[Cu]`, the growth inhibition is 9.05%.

As to `COC(=O)C(=O)C(C(=O)C(=O)Nc1cccc([N+](=O)[O-])c1)c1nc2ccc(Cl)cc2[nH]c1=O` (stereo not given), the growth inhibition was 0.2%.

As for `ON(Cc1ccccc1)Cc1ccccc1`, the growth inhibition was -19.1%.

Turning to `COc1ccc(NC(=O)N(C)Cc2ccccc2Cl)cc1`, the growth inhibition is 0.4%.

As to `N#C/C(=C\C=C\c1ccccc1)C(N)=O`, the growth inhibition was -49.8%.

Turning to `CC(=O)OCC(CO)(CO)COC(C)=O`, the growth inhibition was -6.7%.

Take `N#Cc1c(N)[n+]([O-])c2c([n+]1[O-])CCCC2`: the growth inhibition is -3.35%.

For the compound `COC(=O)c1c2c(cc3c1CC1(Cc4cc5c(cc4C1)CCCC5)C3)CCCC2`, the growth inhibition was 7.35%.

Regarding `O=C1C2C=CC(n3[nH]c(=O)n(Cc4ccccc4)c3=O)CC2C(=O)N1c1ccc(Br)cc1` (stereo not given), the growth inhibition was 2%.

As to `CC1=NC2c3c(-c4ccc(Cl)cc4)cn(-c4ccc(C)cc4)c3N=CN2N1` (stereo not given), the growth inhibition is -1.6%.

In the case of `CCC(=O)C(CC)c1ccccc1` (stereo not given), the growth inhibition was 4.55%.

Regarding `O=C(CCc1ccc(O)c(O)c1)NCCc1cc(OCc2ccccc2)cc(OCc2ccccc2)c1`, the growth inhibition is 73.1% (active).

On to `Nc1nc(N)nc(-c2ccccc2NC(=O)c2ccccc2N)n1`, for which the growth inhibition was 18%.

For `O=C(CCn1ccnc1[N+](=O)[O-])NCCCn1ccnc1[N+](=O)[O-]`, the growth inhibition is -52.2%.

As to `O=C(Nc1ccc([N+](=O)[O-])cc1)c1ccc(Cl)cc1`, the growth inhibition is -36.5%.

As to `CSc1ccc(NC(=O)Nc2ccccc2C(F)(F)F)cc1`, the growth inhibition is 27%.

Turning to `C#CCN(C(=O)C(F)(F)F)C(/C=C\C(=O)OC)(C(=O)OCC)C(=O)OCC`, the growth inhibition is -2.55%.

With `CCOC(=O)CC[C@@H](NC(=O)c1ccc(NCc2ccc3nc(OC)c(OC)nc3c2)cc1)C(=O)OCC`, the growth inhibition is -13.4%.

On to `CS(=O)(=O)OC12CC3CC(CC(C3)C1)C2`, for which the growth inhibition is 5.55%.

In the case of `O=S1(=O)CS/C(=N/C(=S)N(Cc2ccccc2)Cc2ccccc2)N1c1ccccc1`, the growth inhibition is 29.6%.

For the compound `CC(C)CN(CC(C)C)C(=O)c1ccc([N+](=O)[O-])cc1`, the growth inhibition was 20.9%.

For the compound `CCOC(OCC)C(C)(C)OC=O`, the growth inhibition was 6.6%.

Take `O=c1cc(-c2ccccc2)oc2c(N=Nc3ccccc3)ccc(O)c12`: the growth inhibition was -11.5%.

`O=C(OC1OC(COCc2ccccc2)C(OCc2ccccc2)C1OCc1ccccc1)c1ccc([N+](=O)[O-])cc1` (stereo not given): the growth inhibition was -1.35%.

On to `[N-]=[N+]=CC(=O)CCN1C(=O)c2ccccc2C1=O`, for which the growth inhibition is -1.55%.

On to `CC1CN=C(N(C(=O)Nc2ccc(Cl)cc2)c2cccc(Cl)c2)S1` (stereo not given), for which the growth inhibition was -52%.

In the case of `CC1(C)OC2OC(C3CC3)C(O)C2O1` (stereo not given), the growth inhibition was -1.85%.

For the compound `Cc1ccc(N(C(=O)Nc2ccccc2)C2=NCC(C)S2)cc1C` (stereo not given), the growth inhibition was -39.6%.

Regarding `CCC1(CC)C(=O)NN(C(=O)c2ccccc2)C1=O`, the growth inhibition was -43.4%.

`CC(=O)C1(c2ccccc2)C(C)(C)C(C)(C)C(=O)C(C)(C)C1(C)C`: the growth inhibition is 21.6%.

As to `O=C(O)CCCCC1CCCC1`, the growth inhibition was 56.4%.

As to `CCOC(=O)NC(=O)c1cn(C2CCCCC2)c(=O)[nH]c1=O`, the growth inhibition was 3.35%.

Consider `O=C(O)c1c2ccccc2nc2c1sc1ccccc12`, for which the growth inhibition was -7.85%.

As for `CC(C)c1ccc2c(c1)CCC1C2(C)CCCC1(C)C(O)c1ccccc1` (stereo not given), the growth inhibition was 32.1%.

With `Nc1c(C(=O)O)cccc1C(=O)O`, the growth inhibition is 6.75%.

In the case of `Cc1ccc(S(=O)(=O)OC(c2ccc(C(OS(=O)(=O)c3ccc(C)cc3)(C(F)(F)F)C(F)(F)F)cc2)(C(F)(F)F)C(F)(F)F)cc1`, the growth inhibition was 4.7%.

Take `O=C(O)c1ccc(Cl)cc1C(=O)c1ccc(Cl)cc1`: the growth inhibition was -13.1%.
